# Data reported in PMC5700166.
# Target: T1, GST-Ap-NF-kB RHD (Exaiptasia pallida (Aiptasia), UniProt A0A913YAJ5 2-422)
# T1 sequence: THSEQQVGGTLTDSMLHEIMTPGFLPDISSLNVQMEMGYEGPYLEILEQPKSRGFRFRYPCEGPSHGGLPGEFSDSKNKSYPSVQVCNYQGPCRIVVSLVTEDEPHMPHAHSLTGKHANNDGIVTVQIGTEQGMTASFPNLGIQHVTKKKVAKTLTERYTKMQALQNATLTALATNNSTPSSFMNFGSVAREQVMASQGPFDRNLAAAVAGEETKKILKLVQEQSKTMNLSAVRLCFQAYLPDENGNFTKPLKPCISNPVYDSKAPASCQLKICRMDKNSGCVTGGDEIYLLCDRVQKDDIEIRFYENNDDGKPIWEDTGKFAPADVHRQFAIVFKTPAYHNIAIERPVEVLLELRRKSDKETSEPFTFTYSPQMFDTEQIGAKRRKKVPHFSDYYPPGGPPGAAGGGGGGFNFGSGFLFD
# Test: protein-binding microarray (PBM); PBM: ~300 nM protein, 6 mM HEPES pH 7.8, 80 mM KCl, 0.5 mM EDTA, 0.5 mM EGTA, 6% glycerol, 35 ng/ul poly-dIdC, 1% milk, 1 h, room temperature; Ap Aiptasia and Nv Nematostella (sea anemones) / Co Capsaspora / Aq Amphimedon (sponge) / Dm Drosophila / Hu human; RHD is the Rel homology domain; high values mean tight binding
# Conditions: dsDNA, one strand shown
row,Sequence,binding signal [z-score]
1,CCGATTAACATCAGGGAAAGGAATGATGTTAATCGGGTCTTGATTCGCTTGACGCTGCTG,1.83
2,CCGATTAACATCAGGGAAAAGAATGATGTTAATCGGGTCTTGATTCGCTTGACGCTGCTG,2.43
3,CCGATTAACATCATGATGGGAAATGATGTTAATCGGGTCTTGATTCGCTTGACGCTGCTG,1.17
4,CCGATTAACATCAAATGTGGGAATGATGTTAATCGGGTCTTGATTCGCTTGACGCTGCTG,1.11
5,CCGATTAACATCAAACAGGGAAATGATGTTAATCGGGTCTTGATTCGCTTGACGCTGCTG,2.71
6,CCGATTAACATCAAGCCCCCCCCTGATGTTAATCGGGTCTTGATTCGCTTGACGCTGCTG,5.25
7,CCGATTAACATCACATGGGAAACTGATGTTAATCGGGTCTTGATTCGCTTGACGCTGCTG,1.24
8,CCGATTAACATCATGGGAAGGTTTGATGTTAATCGGGTCTTGATTCGCTTGACGCTGCTG,1.34
9,CCGATTAACATCACTTTCCCAAATGATGTTAATCGGGTCTTGATTCGCTTGACGCTGCTG,1.27
10,CCGATTAACATCAGAATCTCCCATGATGTTAATCGGGTCTTGATTCGCTTGACGCTGCTG,1.74
11,CCGATTAACATCAGCTCCCCCCCTGATGTTAATCGGGTCTTGATTCGCTTGACGCTGCTG,5.26
12,CCGATTAACATCACTCCCTAAAATGATGTTAATCGGGTCTTGATTCGCTTGACGCTGCTG,1.35

# Target: T2, GST-Nv-NF-kB (Cys allele) (Nematostella vectensis, UniProt E5G601 2-411)
# T2 sequence: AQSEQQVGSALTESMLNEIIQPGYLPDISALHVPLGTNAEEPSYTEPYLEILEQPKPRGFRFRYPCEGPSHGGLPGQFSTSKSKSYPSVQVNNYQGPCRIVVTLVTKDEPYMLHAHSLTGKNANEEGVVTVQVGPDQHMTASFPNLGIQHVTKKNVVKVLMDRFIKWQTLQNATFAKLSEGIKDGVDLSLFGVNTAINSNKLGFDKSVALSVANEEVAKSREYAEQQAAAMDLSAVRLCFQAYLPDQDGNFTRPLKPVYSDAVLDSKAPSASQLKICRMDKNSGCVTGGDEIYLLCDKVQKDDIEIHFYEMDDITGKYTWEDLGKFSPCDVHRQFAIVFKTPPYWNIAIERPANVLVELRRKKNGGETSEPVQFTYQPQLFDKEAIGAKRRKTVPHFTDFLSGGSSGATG
# Test: as above
# Conditions: dsDNA, one strand shown
row,Sequence,binding signal [z-score]
1,CCGATTAACATCAACTGGGAAAATGATGTTAATCGGGTCTTGATTCGCTTGACGCTGCTG,3.04
2,CCGATTAACATCACCTTGGGAAATGATGTTAATCGGGTCTTGATTCGCTTGACGCTGCTG,1.7
3,CCGATTAACATCAAATCGGGAAATGATGTTAATCGGGTCTTGATTCGCTTGACGCTGCTG,3.49
4,CCGATTAACATCAAGCGTTTCCCTGATGTTAATCGGGTCTTGATTCGCTTGACGCTGCTG,3.6
5,CCGATTAACATCAGACTGGGAAATGATGTTAATCGGGTCTTGATTCGCTTGACGCTGCTG,1.92
6,CCGATTAACATCAATTTACCCACTGATGTTAATCGGGTCTTGATTCGCTTGACGCTGCTG,1.68
7,CCGATTAACATCATGCCCGGGAATGATGTTAATCGGGTCTTGATTCGCTTGACGCTGCTG,1.27
8,CCGATTAACATCAATCGGGAAATTGATGTTAATCGGGTCTTGATTCGCTTGACGCTGCTG,3.45
9,CCGATTAACATCATGGTGGGAAATGATGTTAATCGGGTCTTGATTCGCTTGACGCTGCTG,2.69
10,CCGATTAACATCACCTCTTTCCCTGATGTTAATCGGGTCTTGATTCGCTTGACGCTGCTG,2.64
11,CCGATTAACATCAGACATTCCCATGATGTTAATCGGGTCTTGATTCGCTTGACGCTGCTG,2.27
12,CCGATTAACATCAGGGGTAGGTTTGATGTTAATCGGGTCTTGATTCGCTTGACGCTGCTG,1.65
13,CCGATTAACATCATCTGGGAAAATGATGTTAATCGGGTCTTGATTCGCTTGACGCTGCTG,2.91
14,CCGATTAACATCAGGGAAAGGTATGATGTTAATCGGGTCTTGATTCGCTTGACGCTGCTG,3.44
15,CCGATTAACATCATGGGGACGACTGATGTTAATCGGGTCTTGATTCGCTTGACGCTGCTG,3.19
16,CCGATTAACATCATGGAGGGAGGTGATGTTAATCGGGTCTTGATTCGCTTGACGCTGCTG,1.62
17,CCGATTAACATCAACTTTCCCAGTGATGTTAATCGGGTCTTGATTCGCTTGACGCTGCTG,2
18,CCGATTAACATCACCCACTTCCCTGATGTTAATCGGGTCTTGATTCGCTTGACGCTGCTG,1.67
19,CCGATTAACATCAGGGACAAAAATGATGTTAATCGGGTCTTGATTCGCTTGACGCTGCTG,3.15
20,CCGATTAACATCAGGGAATCAGATGATGTTAATCGGGTCTTGATTCGCTTGACGCTGCTG,1.61
21,CCGATTAACATCATGTTGGGAAATGATGTTAATCGGGTCTTGATTCGCTTGACGCTGCTG,2.29
22,CCGATTAACATCAACTCGGGAAATGATGTTAATCGGGTCTTGATTCGCTTGACGCTGCTG,2.75
23,CCGATTAACATCAATTCCCGTACTGATGTTAATCGGGTCTTGATTCGCTTGACGCTGCTG,2.92
24,CCGATTAACATCAACATGGGAAATGATGTTAATCGGGTCTTGATTCGCTTGACGCTGCTG,2.51
25,CCGATTAACATCATCAGGGAAAATGATGTTAATCGGGTCTTGATTCGCTTGACGCTGCTG,4.35
